The source of these data is PMC7862700, “An all-to-all approach to the identification of sequence-specific readers for epigenetic DNA modifications on cytosine”.

Experiment in all cases: DAPPL (digital affinity profiling via proximity ligation, sequencing); 10 mM Tris-HCl pH 7.5, 50 mM NaCl, 1 mM DTT, 4% glycerol, room temperature, 30 min; GST-TFs on glutathione beads, 16-mer random dsDNA library, 0.1% formaldehyde crosslink after washing; high values mean tight binding
In one assay the target is T1, FLI1 (Homo sapiens, UniProt Q01543 1-452).
T1 sequence: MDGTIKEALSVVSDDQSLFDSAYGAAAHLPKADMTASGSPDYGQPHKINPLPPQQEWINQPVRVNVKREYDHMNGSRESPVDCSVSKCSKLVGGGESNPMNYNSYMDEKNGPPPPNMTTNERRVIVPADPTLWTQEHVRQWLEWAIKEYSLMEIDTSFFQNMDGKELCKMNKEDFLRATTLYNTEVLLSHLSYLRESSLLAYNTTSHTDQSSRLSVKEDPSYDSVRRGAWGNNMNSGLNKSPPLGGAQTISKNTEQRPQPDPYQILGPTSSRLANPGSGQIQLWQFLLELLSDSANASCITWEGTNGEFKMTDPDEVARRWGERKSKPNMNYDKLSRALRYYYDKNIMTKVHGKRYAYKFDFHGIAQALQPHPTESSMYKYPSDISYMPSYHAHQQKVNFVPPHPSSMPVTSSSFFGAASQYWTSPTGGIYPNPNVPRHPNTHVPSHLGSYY
As to conditions: protein: recombinant; tags: N-terminal GST; dsDNA, one strand shown. An outline of the steps:
(§1)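 In yeast, human transcription factors were expressed with a GST fusion, then pulled down on glutathione beads and given DNA barcodes. Pooled with a tag-only sample, they were exposed to 200 nmole of a 16-mer random double-stranded DNA library (Tris/NaCl/DTT/glycerol buffer, room temperature, 30 min), washed, crosslinked with 0.1% formaldehyde, proximity-ligated using BsaI/T4 ligase for 1 h at 37 °C, PCR-amplified and read on an Illumina NextSeq500. Each hexamer's frequency of reads for a factor, divided by the matching frequency for the tag-only sample, gives the binding signal.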

For the next assay, the target named is T2, ELK1 (Homo sapiens, UniProt P19419 1-428).
T2 sequence: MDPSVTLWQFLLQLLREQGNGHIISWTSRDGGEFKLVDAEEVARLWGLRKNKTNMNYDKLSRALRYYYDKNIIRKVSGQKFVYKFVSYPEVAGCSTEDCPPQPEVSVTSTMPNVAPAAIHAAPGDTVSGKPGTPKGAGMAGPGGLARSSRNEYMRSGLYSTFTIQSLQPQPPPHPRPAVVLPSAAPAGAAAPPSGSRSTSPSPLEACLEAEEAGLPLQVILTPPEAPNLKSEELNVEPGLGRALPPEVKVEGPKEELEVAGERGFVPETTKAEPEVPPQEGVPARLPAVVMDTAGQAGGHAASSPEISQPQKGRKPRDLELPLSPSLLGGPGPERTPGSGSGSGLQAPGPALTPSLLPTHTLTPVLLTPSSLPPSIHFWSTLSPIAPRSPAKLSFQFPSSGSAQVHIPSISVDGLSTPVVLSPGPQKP
As to conditions: protein: recombinant; tags: N-terminal GST; dsDNA, one strand shown. An outline of the steps:
as §1

A further assay has as its target T3, GABPA (Homo sapiens, UniProt Q06546 1-454).
T3 sequence: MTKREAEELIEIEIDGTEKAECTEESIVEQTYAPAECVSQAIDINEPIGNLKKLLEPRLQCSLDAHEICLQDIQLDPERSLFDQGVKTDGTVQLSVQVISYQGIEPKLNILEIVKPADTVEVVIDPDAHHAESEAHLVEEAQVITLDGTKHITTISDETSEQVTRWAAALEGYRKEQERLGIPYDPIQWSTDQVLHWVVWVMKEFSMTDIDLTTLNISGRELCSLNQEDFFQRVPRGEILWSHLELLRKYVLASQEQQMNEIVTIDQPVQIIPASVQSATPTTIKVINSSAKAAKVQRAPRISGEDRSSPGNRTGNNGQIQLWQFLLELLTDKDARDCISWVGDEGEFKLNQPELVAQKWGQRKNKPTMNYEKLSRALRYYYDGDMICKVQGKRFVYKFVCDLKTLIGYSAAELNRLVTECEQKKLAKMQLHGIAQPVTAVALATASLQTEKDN
Conditions: protein: recombinant; tags: N-terminal GST; dsDNA, one strand shown. An outline of the steps:
as §1

The target in another assay is T4, ERG (Homo sapiens, UniProt P11308 1-479).
T4 sequence: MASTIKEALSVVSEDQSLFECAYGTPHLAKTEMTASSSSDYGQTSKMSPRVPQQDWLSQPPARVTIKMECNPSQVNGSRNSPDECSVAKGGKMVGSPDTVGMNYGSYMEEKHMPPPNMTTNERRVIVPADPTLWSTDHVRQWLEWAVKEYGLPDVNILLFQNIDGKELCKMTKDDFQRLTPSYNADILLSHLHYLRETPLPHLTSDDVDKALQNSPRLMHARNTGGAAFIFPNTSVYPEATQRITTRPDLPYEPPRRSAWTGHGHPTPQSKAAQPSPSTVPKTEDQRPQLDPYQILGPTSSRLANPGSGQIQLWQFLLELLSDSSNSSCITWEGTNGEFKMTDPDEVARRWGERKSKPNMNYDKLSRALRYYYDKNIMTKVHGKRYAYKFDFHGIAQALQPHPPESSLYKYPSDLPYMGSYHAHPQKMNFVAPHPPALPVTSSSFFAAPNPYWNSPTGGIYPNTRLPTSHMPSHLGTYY
As to conditions: protein: recombinant; tags: N-terminal GST; dsDNA, one strand shown. An outline of the steps: as §1

For another assay, the target named is ELF1 (Homo sapiens, UniProt P32519 1-619). As to conditions: protein: recombinant; tags: N-terminal GST; dsDNA, one strand shown. An outline of the steps: as §1
In another assay the target is T5, EHF (Homo sapiens, UniProt Q9NZC4 1-300).
T5 sequence: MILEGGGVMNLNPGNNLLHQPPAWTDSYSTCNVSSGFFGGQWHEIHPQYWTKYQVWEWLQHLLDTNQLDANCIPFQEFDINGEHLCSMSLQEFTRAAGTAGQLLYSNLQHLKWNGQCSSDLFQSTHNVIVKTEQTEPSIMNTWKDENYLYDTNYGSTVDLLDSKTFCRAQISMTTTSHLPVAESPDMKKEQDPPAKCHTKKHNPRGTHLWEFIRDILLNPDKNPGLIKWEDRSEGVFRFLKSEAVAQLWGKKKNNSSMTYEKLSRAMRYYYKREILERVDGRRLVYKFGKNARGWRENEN
As to conditions: protein: recombinant; tags: N-terminal GST; dsDNA, one strand shown. In short, it runs like this: as §1

In another assay the target is SPI1 (Homo sapiens, UniProt P17947 1-270). Conditions: protein: recombinant; tags: N-terminal GST; dsDNA, one strand shown. An outline of the steps:
as §1

A further assay deals with SPIB (Homo sapiens, UniProt Q01892 1-262). Conditions: protein: recombinant; tags: N-terminal GST; dsDNA, one strand shown. An outline of the steps:
as §1

A further assay has as its target T6, ELK3 (Homo sapiens, UniProt P41970 1-407).
T6 sequence: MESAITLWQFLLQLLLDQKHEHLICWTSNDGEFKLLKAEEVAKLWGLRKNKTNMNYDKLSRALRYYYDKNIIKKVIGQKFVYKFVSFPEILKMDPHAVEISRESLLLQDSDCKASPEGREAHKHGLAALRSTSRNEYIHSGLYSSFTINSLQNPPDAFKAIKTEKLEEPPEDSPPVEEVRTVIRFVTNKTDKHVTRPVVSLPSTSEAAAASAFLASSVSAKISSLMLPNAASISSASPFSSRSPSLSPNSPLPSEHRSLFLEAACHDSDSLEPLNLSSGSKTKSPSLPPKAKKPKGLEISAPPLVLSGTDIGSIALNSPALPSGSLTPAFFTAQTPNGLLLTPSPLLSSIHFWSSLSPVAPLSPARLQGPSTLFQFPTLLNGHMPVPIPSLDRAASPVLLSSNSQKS
Conditions: protein: recombinant; tags: N-terminal GST; dsDNA, one strand shown. In short, it runs like this: as §1

In the next assay the target is T7, FEV (Homo sapiens, UniProt Q99581 1-238).
T7 sequence: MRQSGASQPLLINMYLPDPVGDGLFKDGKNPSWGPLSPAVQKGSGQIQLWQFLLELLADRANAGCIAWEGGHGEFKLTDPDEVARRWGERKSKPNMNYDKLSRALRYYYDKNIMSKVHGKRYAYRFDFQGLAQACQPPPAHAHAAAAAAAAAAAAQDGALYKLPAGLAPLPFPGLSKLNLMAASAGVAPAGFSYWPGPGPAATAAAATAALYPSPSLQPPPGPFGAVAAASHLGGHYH
Conditions: protein: recombinant; tags: N-terminal GST; dsDNA, one strand shown. An outline of the steps:
as §1

The target in a further assay is ETV5 (Homo sapiens, UniProt P41161 1-510). Conditions: protein: recombinant; tags: N-terminal GST; dsDNA, one strand shown. In short, it runs like this:
as §1

For a further assay, the target named is HSF1 (Homo sapiens, UniProt Q00613 1-529). Conditions: protein: recombinant; tags: N-terminal GST; chain copies: 3; dsDNA, one strand shown. An outline of the steps:
as §1

The next assay has as its target T8, SPIC (Homo sapiens, UniProt Q8N5J4 1-248).
T8 sequence: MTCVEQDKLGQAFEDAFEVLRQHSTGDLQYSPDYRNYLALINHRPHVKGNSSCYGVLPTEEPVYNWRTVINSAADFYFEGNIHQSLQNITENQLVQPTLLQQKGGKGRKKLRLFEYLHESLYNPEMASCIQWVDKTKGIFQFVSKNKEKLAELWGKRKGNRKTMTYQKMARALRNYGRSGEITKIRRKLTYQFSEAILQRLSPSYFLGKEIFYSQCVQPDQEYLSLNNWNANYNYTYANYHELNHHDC
Conditions: protein: recombinant; tags: N-terminal GST; dsDNA, one strand shown. An outline of the steps:
as §1

Another assay concerns the target ELF4 (Homo sapiens, UniProt Q99607 1-663). As to conditions: protein: recombinant; tags: N-terminal GST; dsDNA, one strand shown. In short, it runs like this: as §1
A further assay deals with T9, ELK4 (Homo sapiens, UniProt P28324-2 1-405).
T9 sequence: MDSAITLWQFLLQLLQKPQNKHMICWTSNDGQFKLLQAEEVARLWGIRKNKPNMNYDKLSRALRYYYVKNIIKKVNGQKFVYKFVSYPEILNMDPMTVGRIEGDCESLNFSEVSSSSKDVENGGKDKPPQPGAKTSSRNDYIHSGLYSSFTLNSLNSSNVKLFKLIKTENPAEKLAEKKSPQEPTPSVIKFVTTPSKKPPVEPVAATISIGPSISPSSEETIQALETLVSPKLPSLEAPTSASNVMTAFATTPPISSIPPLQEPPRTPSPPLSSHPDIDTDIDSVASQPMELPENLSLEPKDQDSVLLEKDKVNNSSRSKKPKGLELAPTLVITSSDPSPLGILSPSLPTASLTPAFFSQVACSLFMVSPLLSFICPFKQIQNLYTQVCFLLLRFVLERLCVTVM
As to conditions: protein: recombinant; tags: N-terminal GST; dsDNA, one strand shown. An outline of the steps: as §1

The next assay addresses T10, ETV2 (Homo sapiens, UniProt O00321 1-342).
T10 sequence: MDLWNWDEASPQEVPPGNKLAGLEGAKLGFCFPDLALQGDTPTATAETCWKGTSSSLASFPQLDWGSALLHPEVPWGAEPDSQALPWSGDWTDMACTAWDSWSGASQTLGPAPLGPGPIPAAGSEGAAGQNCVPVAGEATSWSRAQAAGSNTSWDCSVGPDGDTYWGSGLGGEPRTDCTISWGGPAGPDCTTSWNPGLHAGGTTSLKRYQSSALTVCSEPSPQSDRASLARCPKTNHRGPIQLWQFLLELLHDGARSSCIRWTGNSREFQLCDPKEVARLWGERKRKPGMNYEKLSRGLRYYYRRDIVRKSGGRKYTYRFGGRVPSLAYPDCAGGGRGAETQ
As to conditions: protein: recombinant; tags: N-terminal GST; dsDNA, one strand shown. An outline of the steps:
as §1

The target of the next assay is T11, ELF3 (Homo sapiens, UniProt P78545 1-371).
T11 sequence: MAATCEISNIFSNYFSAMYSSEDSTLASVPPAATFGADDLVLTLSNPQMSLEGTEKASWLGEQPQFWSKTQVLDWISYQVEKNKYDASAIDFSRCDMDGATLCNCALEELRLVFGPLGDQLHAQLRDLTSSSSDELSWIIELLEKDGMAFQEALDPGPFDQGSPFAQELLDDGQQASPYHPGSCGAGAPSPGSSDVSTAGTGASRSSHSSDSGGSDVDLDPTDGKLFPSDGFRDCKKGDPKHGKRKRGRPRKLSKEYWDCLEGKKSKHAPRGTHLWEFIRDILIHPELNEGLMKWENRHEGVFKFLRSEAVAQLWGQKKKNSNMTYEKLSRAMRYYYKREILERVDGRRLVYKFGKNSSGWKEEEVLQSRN
Conditions: protein: recombinant; tags: N-terminal GST; dsDNA, one strand shown. In short, it runs like this: as §1

In the next assay the target is CRX (Homo sapiens, UniProt O43186 1-299). As to conditions: protein: recombinant; tags: N-terminal GST; dsDNA, one strand shown. In short, it runs like this: as §1
The target in a further assay is ETV1 (Homo sapiens, UniProt P50549 1-477). Conditions: protein: recombinant; tags: N-terminal GST; dsDNA, one strand shown. An outline of the steps:
as §1

Chain of ELF4 (Q99607 whole entry): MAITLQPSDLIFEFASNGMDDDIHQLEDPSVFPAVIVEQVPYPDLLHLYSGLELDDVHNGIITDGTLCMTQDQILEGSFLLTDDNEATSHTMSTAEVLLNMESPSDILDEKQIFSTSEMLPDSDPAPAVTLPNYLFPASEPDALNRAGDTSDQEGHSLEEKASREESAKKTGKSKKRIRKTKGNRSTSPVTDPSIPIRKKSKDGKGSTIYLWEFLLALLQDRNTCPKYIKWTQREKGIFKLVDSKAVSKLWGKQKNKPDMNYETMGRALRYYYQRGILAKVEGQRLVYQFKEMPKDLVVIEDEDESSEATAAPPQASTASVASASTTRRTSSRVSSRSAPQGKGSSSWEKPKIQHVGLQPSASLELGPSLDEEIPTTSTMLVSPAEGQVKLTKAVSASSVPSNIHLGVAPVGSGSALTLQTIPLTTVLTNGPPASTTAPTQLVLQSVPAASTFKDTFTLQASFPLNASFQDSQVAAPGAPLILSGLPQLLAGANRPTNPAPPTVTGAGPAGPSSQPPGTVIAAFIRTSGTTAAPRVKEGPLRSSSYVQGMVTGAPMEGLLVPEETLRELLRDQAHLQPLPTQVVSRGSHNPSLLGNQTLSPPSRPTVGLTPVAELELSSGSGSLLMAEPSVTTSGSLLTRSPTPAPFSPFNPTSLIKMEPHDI
Chain of ELF1 (P32519 whole entry): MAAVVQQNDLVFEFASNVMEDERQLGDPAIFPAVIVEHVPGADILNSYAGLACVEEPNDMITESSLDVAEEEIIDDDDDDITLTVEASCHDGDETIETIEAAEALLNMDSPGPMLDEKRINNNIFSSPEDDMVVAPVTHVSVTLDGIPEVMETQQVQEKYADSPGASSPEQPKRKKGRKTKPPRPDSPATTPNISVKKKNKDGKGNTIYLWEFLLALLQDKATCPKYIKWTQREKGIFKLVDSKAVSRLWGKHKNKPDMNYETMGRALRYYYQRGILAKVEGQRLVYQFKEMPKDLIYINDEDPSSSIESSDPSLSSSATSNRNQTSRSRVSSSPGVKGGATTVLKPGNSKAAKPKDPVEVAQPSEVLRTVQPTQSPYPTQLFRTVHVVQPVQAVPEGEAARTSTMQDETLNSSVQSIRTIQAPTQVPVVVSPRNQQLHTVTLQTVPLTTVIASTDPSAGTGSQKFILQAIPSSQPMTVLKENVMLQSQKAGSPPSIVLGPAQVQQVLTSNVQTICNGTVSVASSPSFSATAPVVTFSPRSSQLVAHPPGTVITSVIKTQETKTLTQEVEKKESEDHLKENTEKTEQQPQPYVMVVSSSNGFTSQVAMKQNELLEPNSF
Chain of SPIB (Q01892 whole entry): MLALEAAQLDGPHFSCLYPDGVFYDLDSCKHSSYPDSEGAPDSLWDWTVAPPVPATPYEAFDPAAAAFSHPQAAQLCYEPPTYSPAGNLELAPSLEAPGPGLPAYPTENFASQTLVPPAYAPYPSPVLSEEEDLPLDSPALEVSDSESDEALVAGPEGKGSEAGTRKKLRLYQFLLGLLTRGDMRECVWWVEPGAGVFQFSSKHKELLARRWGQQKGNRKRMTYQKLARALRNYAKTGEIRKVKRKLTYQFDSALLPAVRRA
Chain of HSF1 (Q00613 whole entry): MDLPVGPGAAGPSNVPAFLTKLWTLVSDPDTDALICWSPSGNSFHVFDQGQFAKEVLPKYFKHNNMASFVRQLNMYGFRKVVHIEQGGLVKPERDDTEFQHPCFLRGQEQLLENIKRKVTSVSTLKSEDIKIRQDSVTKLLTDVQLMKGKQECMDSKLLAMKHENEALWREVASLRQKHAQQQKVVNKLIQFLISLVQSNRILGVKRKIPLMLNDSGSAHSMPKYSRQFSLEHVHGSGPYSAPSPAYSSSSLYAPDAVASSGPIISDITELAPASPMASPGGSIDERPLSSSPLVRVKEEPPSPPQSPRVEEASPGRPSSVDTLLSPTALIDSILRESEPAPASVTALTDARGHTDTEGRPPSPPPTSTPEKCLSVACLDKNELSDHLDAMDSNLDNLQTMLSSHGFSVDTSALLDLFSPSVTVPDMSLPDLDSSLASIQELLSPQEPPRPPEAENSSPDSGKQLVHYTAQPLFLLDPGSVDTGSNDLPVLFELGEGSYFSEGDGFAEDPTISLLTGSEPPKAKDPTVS
Chain of ETV1 (P50549 whole entry): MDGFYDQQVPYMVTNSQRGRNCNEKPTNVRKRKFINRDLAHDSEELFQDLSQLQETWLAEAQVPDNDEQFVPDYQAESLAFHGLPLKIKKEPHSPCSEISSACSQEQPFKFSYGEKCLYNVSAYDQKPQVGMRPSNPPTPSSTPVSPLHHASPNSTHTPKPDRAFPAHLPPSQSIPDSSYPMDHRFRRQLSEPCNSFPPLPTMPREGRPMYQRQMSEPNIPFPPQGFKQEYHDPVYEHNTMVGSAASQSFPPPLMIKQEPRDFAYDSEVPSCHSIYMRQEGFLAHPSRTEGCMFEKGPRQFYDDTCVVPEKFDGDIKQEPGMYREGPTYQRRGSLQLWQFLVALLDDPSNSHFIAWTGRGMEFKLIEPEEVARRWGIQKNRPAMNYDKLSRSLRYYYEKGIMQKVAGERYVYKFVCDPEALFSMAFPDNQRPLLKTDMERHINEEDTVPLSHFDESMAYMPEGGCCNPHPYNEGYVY
Chain of CRX (O43186 whole entry): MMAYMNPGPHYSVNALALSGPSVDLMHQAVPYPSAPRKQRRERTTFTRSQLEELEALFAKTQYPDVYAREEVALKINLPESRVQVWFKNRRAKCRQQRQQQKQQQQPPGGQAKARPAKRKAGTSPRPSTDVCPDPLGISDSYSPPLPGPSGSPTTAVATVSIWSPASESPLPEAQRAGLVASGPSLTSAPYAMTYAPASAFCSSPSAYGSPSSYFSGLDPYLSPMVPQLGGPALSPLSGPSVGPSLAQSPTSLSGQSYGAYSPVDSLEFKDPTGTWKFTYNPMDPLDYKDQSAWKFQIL
Chain of ETV5 (P41161 whole entry): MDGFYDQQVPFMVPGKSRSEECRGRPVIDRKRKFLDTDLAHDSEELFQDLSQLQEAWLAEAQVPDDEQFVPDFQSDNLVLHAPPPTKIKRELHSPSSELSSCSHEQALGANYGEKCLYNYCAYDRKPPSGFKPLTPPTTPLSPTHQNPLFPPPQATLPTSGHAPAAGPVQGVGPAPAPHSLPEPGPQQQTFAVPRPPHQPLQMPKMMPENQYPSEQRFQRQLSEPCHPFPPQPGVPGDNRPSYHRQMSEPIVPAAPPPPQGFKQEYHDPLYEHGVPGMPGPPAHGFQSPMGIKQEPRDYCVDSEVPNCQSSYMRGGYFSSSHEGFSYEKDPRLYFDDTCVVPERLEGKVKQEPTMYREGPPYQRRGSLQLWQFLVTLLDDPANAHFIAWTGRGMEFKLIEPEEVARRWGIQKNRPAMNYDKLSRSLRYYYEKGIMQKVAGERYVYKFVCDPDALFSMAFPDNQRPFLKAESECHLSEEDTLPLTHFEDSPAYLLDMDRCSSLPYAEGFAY

For ATCTAC, the binding signal with FLI1 is 1.2 fold enrichment (6-mer frequency, TF over GST control); in the assay with ELK1 it was 1.38 fold enrichment (6-mer frequency, TF over GST control); with GABPA, 1.22 fold enrichment (6-mer frequency, TF over GST control); with ERG it was 1.2 fold enrichment (6-mer frequency, TF over GST control); with ELF1 it was 1.34 fold enrichment (6-mer frequency, TF over GST control); in the assay with EHF it was 1.25 fold enrichment (6-mer frequency, TF over GST control). In addition, the binding signal with SPI1 was 1.34 fold enrichment (6-mer frequency, TF over GST control); in the assay with SPIB, 1.35 fold enrichment (6-mer frequency, TF over GST control); in the assay with ELK3 it was 1.27 fold enrichment (6-mer frequency, TF over GST control); with FEV, 1.33 fold enrichment (6-mer frequency, TF over GST control); with ETV5, 1.25 fold enrichment (6-mer frequency, TF over GST control); with HSF1, 1.43 fold enrichment (6-mer frequency, TF over GST control). The binding signal in the assay with SPIC is 1.34 fold enrichment (6-mer frequency, TF over GST control); with ELF4 it was 1.27 fold enrichment (6-mer frequency, TF over GST control); with ELK4 it was 1.11 fold enrichment (6-mer frequency, TF over GST control); with ETV2, 1.29 fold enrichment (6-mer frequency, TF over GST control); in the assay with ELF3, 1.33 fold enrichment (6-mer frequency, TF over GST control); in the assay with CRX it was 1.5 fold enrichment (6-mer frequency, TF over GST control). In addition, the binding signal with ETV1 was 1.26 fold enrichment (6-mer frequency, TF over GST control).
